An excerpt weighted towards active compounds, which were near 9.4% of everything screened.
HTT ATP protect – protects HTT-Q103 PC12 cells, measured by ATP; Potency, µM (doses to about 56.4 µM), inactives show cytoprotection (ATP increase), usual class: activators; AID 1471; PC12 HTT-Q103 induced, cytoprotection, ATP luminescence, 40 h; 230,000 compounds, 0.14% hits; note: potency is the fitted concentration of half-maximal effect; % of control where 0% means no effect; nearly all actives have a fitted effect of over 45% in size
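Compounds were screened for protection of PC12 cells against cell death after tebufenozide induction (100 nM final) of mutant Huntingtin exon 1 (Q103) fused to GFP.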
HttQ103 aggreg – inhibitors of mutant huntingtin aggregate formation in PC12 cells; PC12 HttQ103-GFP aggregates, Acumen cytometry, 40 h; 220,000 compounds, 1.1% hits; Potency, µM (doses to about 46.1 µM), inactives show at the top dose activity change, negative = inhibition, hits mostly inhibitors; note: potency is the fitted concentration of half-maximal effect; % is set by controls: 0 for no effect and ±100 for the full control effect; nearly all actives have a fitted effect of over 60% in size
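Quantitative HTS on tebufenozide-induced (100 nM) PC12 cells stably expressing polyQ103 Huntingtin exon 1–GFP. Reduction of bright GFP aggregates, detected by laser scanning cytometry after lysis, identified actives across the titration.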
IMPase cell inh – membrane-permeable compound that blocks inositol monophosphatase. inhibition (IP1 accumulation), % at 46.1 µM. CHO-M1 cells, IP1 accumulation, HTRF TR-FRET ratio. P97697. AID 901. 120,000 tested, under 10 active; active = well fitted curve in the direction sought with a large enough effect in the signal ratio, not every such curve was filed as active; inconclusive = small, poorly fitted or top-dose-only effect, or a change in a side signal; inactive = no such curve, though single readings can be large or run the other way; the % refers to the signal ratio;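 note: cells stimulated with carbachol in lithium chloride buffer; plate controls were DMSO basal wells for no effect and reference inhibitor wells for full effect; higher means more IMPase inhibition seen as more IP1 and lower FRET ratio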
Target sequence (P97697 whole entry, looked up): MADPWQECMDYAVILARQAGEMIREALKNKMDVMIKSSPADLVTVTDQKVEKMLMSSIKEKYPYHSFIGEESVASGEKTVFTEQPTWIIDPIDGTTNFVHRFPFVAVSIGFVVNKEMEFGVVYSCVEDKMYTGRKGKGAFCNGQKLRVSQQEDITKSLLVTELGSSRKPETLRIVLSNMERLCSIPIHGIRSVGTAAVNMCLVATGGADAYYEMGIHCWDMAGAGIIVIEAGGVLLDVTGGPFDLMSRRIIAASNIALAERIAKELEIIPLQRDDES
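Carbachol-driven Gq signalling in CHO-M1 cells (2000/well) generates IP1. Compounds that block IMPase raise IP1 and so reduce the FRET signal from Eu-anti-IP1 and d2-IP1 after a 10 min room-temperature lysis.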
ALDH1A1 inh – ALDH1A1 (human) enzyme inhibition | 220,000 compounds, 7.3% hits | Purified ALDH1A1, NADH fluorescence, propionaldehyde substrate | P00352 | AID 1030 | Potency, µM (highest dose often 75.3 µM), without a hit: at the top dose activity, negative = inhibition, usual class: inhibitors; active = well fitted inhibition curve with a large enough effect, not every such curve was filed as active; inconclusive = small, poorly fitted or top-dose-only effect, or another doubt; inactive = no such curve, though single readings can be large or run the other way;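 note: potency is the fitted concentration of half-maximal effect; plate controls were no enzyme wells and a reference inhibitor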
IMPase Li inh – IMPase inhibition in cells with lithium potentiation; CHO-M1 cells, IP1 TR-FRET (IP-One), carbachol + lithium; Potency, µM (highest dose often 59.4 µM), without a hit: at the top dose activity, negative = IMPase inhibition, hits mostly inhibitors; AID 1457; 210,000 compounds, 0.35% hits;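 note: IP1 builds up when IMPase is blocked and the TR-FRET signal falls; potency is the fitted concentration of half-maximal effect; plate controls were basal vehicle for no effect and high inhibitor control for full effect; nearly all actives have a fitted effect of over 50% in size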
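Readout is a homogeneous TR-FRET IP1 immunoassay (Ex 320, Em 665 and 620), where raised cytosolic IP1 lowers signal. Cells were CHO-M1 treated 30 min at 37C with test compounds plus a little lithium; AC50 values came from Hill-equation fitting.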
HPGD block – HPGD (human) dehydrogenase inhibition. purified HPGD, NADH fluorescence kinetic, PGE2 substrate. Potency, µM, without a hit: at the top dose activity change, negative = inhibition, most hits filed as inhibitors. 150,000 compounds, 4.3% hits. AID 894. P15428; active = well fitted inhibition curve with a large enough effect, not every such curve was filed as active; inconclusive = small, poorly fitted or top-dose-only effect, or another doubt; inactive = no such curve, though single readings can be large or run the other way; note: potency is the fitted concentration of half-maximal effect; % is set by controls: 0 for no effect and ±100 for the full control effect
Target sequence (P15428 whole entry, looked up): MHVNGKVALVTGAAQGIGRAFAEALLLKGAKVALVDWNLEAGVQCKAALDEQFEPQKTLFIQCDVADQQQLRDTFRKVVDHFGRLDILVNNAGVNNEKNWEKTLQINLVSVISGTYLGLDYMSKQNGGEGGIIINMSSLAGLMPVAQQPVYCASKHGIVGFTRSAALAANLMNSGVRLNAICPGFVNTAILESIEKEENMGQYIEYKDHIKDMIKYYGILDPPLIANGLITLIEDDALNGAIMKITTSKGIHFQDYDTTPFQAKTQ
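20 nM HPGD preincubated 15 min at room temperature with compound in 50 mM Tris-HCl pH 8, 0.01% Tween 20. Started with 1 mM NAD+ and 30 uM prostaglandin E2; NADH fluorescence (360/450 nm) read 5 times over 30-s intervals, last minus first.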
Numbers without * were called inactive; [ ] = dose if it differs, or a comment. Unless noted, calls come from the whole dose curve; as a rule, active = well fitted curve in the direction sought with a large enough effect; inconclusive = small, poorly fitted or top-dose-only effect, or another doubt; inactive = no such curve, though single readings can be large; an effect the other way counts as inactive or inconclusive.

For CCCCN(CCCNc1ncnc2nc[nH]c12)c1ccccc1 the results were HTT ATP protect -18.0%, HttQ103 aggreg 13.3%, IMPase cell inh -5.1, ALDH1A1 inh -1.6%, IMPase Li inh 9.2% and HPGD block -4.9%.
For Cc1onc(-c2c(F)cccc2Cl)c1C(=O)NC(=S)NC1CCSC1=O (stereo not drawn) the results were HTT ATP protect -6.1%[0.074 µM], HttQ103 aggreg -3.3%, ALDH1A1 inh 10µM*, IMPase Li inh 13.0% and HPGD block inconclusive.
For Cc1ccccc1N=Nc1c(C)[nH]n(C(N)=S)c1=O the results were HttQ103 aggreg -21.2%, ALDH1A1 inh 20µM*, IMPase Li inh 5.8% and HPGD block -23.7%.
For C[C@@]12C(=O)OC(=O)[C@]1(C)[C@H]1CC[C@@H]2O1 the results were HTT ATP protect -182.0%[17.1 µM], HttQ103 aggreg -24.7%[20.6 µM], IMPase cell inh 7.1[20.6 µM], ALDH1A1 inh 6.6%[20.9 µM], IMPase Li inh 16.9% and HPGD block -4.5%.
Screening C=CCOC(=O)C1=C(C)NC(=S)NC1/C=C/c1ccccc1 (stereo not drawn) returned HTT ATP protect -30.7%, HttQ103 aggreg -27.7%, IMPase cell inh 4.5, ALDH1A1 inh 0.0447µM*, IMPase Li inh 28.3%[38.3 µM] and HPGD block -18.0%.
For Cc1cc(-c2n[nH]c(=S)n2/N=C/c2cc([N+](=O)[O-])ccc2Cl)n[nH]1 the results were HTT ATP protect 16.0%[10 µM], HttQ103 aggreg 11.4%, ALDH1A1 inh inconclusive, IMPase Li inh -1.0% and HPGD block 25.1µM*.
Clc1cccc(Nc2ncnc3c2cnn3-c2ccccc2)c1 was read as HTT ATP protect 7.1%[10 µM], HttQ103 aggreg 22.4µM*, IMPase cell inh 18.8, ALDH1A1 inh inconclusive, IMPase Li inh 41.6%[38.3 µM] and HPGD block inconclusive.
For O=C1C(c2ccc(C(F)(F)F)cc2)=C(Nc2ccc(Cl)cc2)c2ccccc21 the results were IMPase cell inh 1.7.
Screening O=C(O)[C@@H]1[C@@H](C(=O)NCc2cccnc2)[C@@H]2C=C[C@@H]1O2 returned HTT ATP protect -4.0%[10 µM], ALDH1A1 inh 2.9%[13.5 µM], IMPase Li inh -4.0% and HPGD block -12.7%.
Screening CC(C)Cc1nc(SCc2cccnc2)c2c(=O)n(C)c(=O)n(C)c2n1 returned HttQ103 aggreg -2.9%, ALDH1A1 inh 7.08µM* and IMPase Li inh 16.7%.
`CCOC(=O)c1c(NC(=O)CCC(=O)O)sc2c1CCCCC2` gave HttQ103 aggreg 18.4%, ALDH1A1 inh 8.91µM*, IMPase Li inh -7.8% and HPGD block 8.91µM*.
For CCOC(=O)c1sc(=S)n(-c2ccc(C)cc2)c1SC the results were HTT ATP protect -5.6%, HttQ103 aggreg -11.8%, IMPase cell inh -4.9, ALDH1A1 inh 22.4µM*, IMPase Li inh 16.9%[38.3 µM] and HPGD block inconclusive.
For COc1ccc(C2C(C(=O)OC3CCCCC3)=C(C)Nc3nnnn32)c(OC)c1OC (stereo not drawn) the results were HttQ103 aggreg 18.9%, ALDH1A1 inh -2.0%, IMPase Li inh 2.1% and HPGD block -10.5%.
Screening O=C(CN(CC1CCCO1)S(=O)(=O)c1ccc(S(=O)(=O)NCC2CCCO2)cc1)Nc1ccccc1 (stereo not drawn) returned HTT ATP protect 2.7%, HttQ103 aggreg 31.6%, IMPase cell inh 5.8, ALDH1A1 inh -4.4%, IMPase Li inh -6.0%[38.3 µM] and HPGD block 2.9%.
NC(=O)SCC(=O)Nc1ccc(Cl)c(Cl)c1 was read as HTT ATP protect -1.8%, HttQ103 aggreg -1.6%, IMPase cell inh -7.5, ALDH1A1 inh inconclusive, IMPase Li inh 5.7%[38.3 µM] and HPGD block -13.5%.
Screening COc1ccc(-c2cc(N)n(S(=O)(=O)c3c(F)c(F)c(F)c(F)c3F)n2)cc1OC returned HTT ATP protect -84.8%, HttQ103 aggreg inconclusive, IMPase cell inh 1.1, ALDH1A1 inh 31.6µM*, IMPase Li inh 12.1%[38.3 µM] and HPGD block -20.9%.
CCn1c(C)nc2cc(C(=O)NNC(=S)Nc3ccc(Cl)cc3Cl)ccc21 was read as HTT ATP protect 8.5%[10 µM], HttQ103 aggreg 5.0%, IMPase cell inh 10.8, ALDH1A1 inh 3.55µM*, IMPase Li inh -1.5% and HPGD block inconclusive.

Screens deposited in PubChem by National Center for Advancing Translational Sciences (NCATS).
